Source: PubChem BioAssay (NCI)
The panel holds about 83,000 compounds, 20% with a hit somewhere; the sample as a whole holds those more often.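 The test compound was applied at a single concentration to cells in 96-well plates for 48 hours, and percent growth was recorded.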 Calls of active or inactive are those of the source. How the source made its calls: active means growth percent below 10; inactive means the rest.

tested on: DU-145 prostate; test: NCI-60 one-dose screen, 48 h (100 = growth as untreated, 0 = no growth, -100 = all killed); details: 10 µM unless noted

Compound	growth
C=CCn1c(SCC(=O)Nc2ccc(C(=O)/C=C/c3ccc(OC)cc3)cc2)nnc1-c1ccccc1	93.8% (inactive)
COc1cc2ncnc(Nc3ccc(F)c(Cl)c3)c2cc1OCC(=O)N1CCN(c2ccc(F)cc2)CC1	60.5% (inactive)
Cc1ccc2nc(Cl)c(Cn3nnnc3SCc3ccccc3)cc2c1	101% (inactive)
CN1CCN(CCOc2ccc(-c3cnc4c(-c5ccc(C(F)(F)F)cc5)cnn4c3)cc2)CC1	40.7% (inactive)
C/C(C=O)=C\c1ccc2c(c1)OCO2	108% (inactive)
Cc1ccc(O)c(NC(=O)c2ccc(CNc3ccnc(C(F)(F)F)c3)cc2)c1	107% (inactive)
O=C1/C(=C/c2ccc(C(F)(F)F)cc2)COc2ccc(O)c(O)c21	16.1% (inactive)
O=C(N/N=C/c1ccc(O)cc1O)c1ccc(Nc2ccnc(C(F)(F)F)c2)cc1	53.5% (inactive)
O=c1[nH]c(-c2ccc(Cl)cc2)cn1-c1ccc(-n2cc(-c3ccc(Cl)cc3)[nH]c2=O)cc1	108% (inactive)
CC1O[C@@H]2C[C@@](O)([C@H]1O)n1c3ccccc3c3c4c(c5c6ccccc6n2c5c31)C(=O)NC4=O (stereo not given in full)	57.8% (inactive)
COC1=CC(c2ccc[nH]2)=N/C1=C\c1[nH]c(C)c(CC(=O)OCc2ccccc2)c1C	20.8% (inactive)
NC(=O)c1ccc(NC(=O)c2oc3ccccc3c2-c2cnn(-c3ccccc3)c2)cc1	7.15% [50 µM] (active)
CCOC(=O)N1CCN(S(=O)(=O)c2oc(-c3ccc(Cl)cc3)nc2C#N)CC1	103% (inactive)
Cc1nn(-c2ccccc2)c(N2CCCCC2)c1/C=N/NC(=O)Cn1c(=O)sc2ccccc21	95.8% (inactive)
CN(C)c1ccc(C(=NO)c2ccc(N(C)C)cc2)cc1	56% (inactive)
Clc1ccc(-c2nc(-c3c[nH]c4ncccc34)cs2)cc1	79.6% [100 µM] (inactive)
COc1ccc(C(c2cc(OC)c(OC)c(OC)c2)N2CCCC2)cc1 (stereo not given)	103% (inactive)
COc1cccc(C(=O)OCC(O)C(=O)NC23CC4CC(CC(C4)C2)C3)c1 (stereo not given)	106% (inactive)
C=CC(=O)N1CCN(c2ccc3cccc(NC(=O)c4cnc(C)cn4)c3n2)CC1	29.1% (inactive)
CCOC(=O)c1c(C)c2c(n1C)CSc1cc(S(=O)(=O)c3ccccc3)c(=O)[nH]c1-2	25.8% [100 µM] (inactive)

Compound	growth
CCCCCCCCNc1cc2c3c(c1)CCCN3CCC2	-2.64% (active)
COc1ccc(OC)c(-c2cn3nc(-c4c[nH]c5ccc(Br)cc45)sc3n2)c1	29.3% (inactive)
CS(=O)(=O)Nc1cc(-c2ccc3ncnc(Nc4ccc5c(cnn5Cc5cccnc5)c4)c3c2)cnc1Cl	63.4% (inactive)
C=CCN=C(N)SCCCCCCSC(N)=NCC=C	107% (inactive)
COc1cc(C2C3=C(COC3=O)N(CCO)c3cc4c(cc32)OCCO4)cc(OC)c1OC (stereo not given)	-30.1% (active)
COc1ccc2[nH]cc(-c3nc(-c4cn(C)c5ccncc45)cs3)c2c1	2.58% (active)
COc1cccc(NC(=O)c2cccc(C3CCc4c(cc(OC)c(OC)c4OC)O3)c2)c1 (stereo not given)	79.6% (inactive)
Cn1c(O)c(C(/C=C/c2ccccc2)=Nc2ccccc2N)c(=O)n(C)c1=O	117% (inactive)
CC1=C(C(=O)n2c3ccccc3c3ccccc32)C(c2cccc([N+](=O)[O-])c2)C(C(=O)n2c3ccccc3c3ccccc32)=C(C)N1	103% (inactive)
O=C(O)c1cn(C2CC2)c2cc(N3CCN(C(=O)N/N=C/c4ccccc4)CC3)c(F)cc2c1=O	104% (inactive)
CC1(C)CCC(S(=O)(=O)c2ccc3c(c2)/C(=N\O)c2cc(S(=O)(=O)N4CCN(c5ccc(F)cc5O)CC4)ccc2-3)CC1	-46% (active)
Cc1ccc(C)n1/C=C/n1c(C)ccc1C	113% (inactive)
CCOC(=O)C(=Cc1cccc(C#N)c1)C(=O)OCC	48% (inactive)
COc1cc(-c2nc(NC(C)=O)sc2-c2ccnc(NCCNS(=O)(=O)c3ccccc3)n2)ccc1Cl	53.4% (inactive)
CCN1CCN(CC(=O)Nc2nc3ccc(NCc4ccc(Br)cc4)cc3s2)CC1	83.9% (inactive)
C/C(=N\Nc1nc(C)cs1)c1cc2ccccc2o1	107% (inactive)
COc1ccccc1-n1c(-c2cc(O)ccc2C)cn2c3c(=O)[nH]c(=O)n(C)c3nc12	79.3% (inactive)
N#C/C(=C\c1ccc(Br)cc1)c1cc2ccccc2[nH]1	104% (inactive)
COc1ccc(C2=C/C(=C\c3ccc(Cl)cc3)C(=O)N2/N=C/c2ccc(Cl)cc2)cc1	105% (inactive)
CC(O)c1ncc(/C=C2\SC(=S)N(Cc3ccccc3)C2=O)s1 (stereo not given)	89.2% (inactive)

tested on: K-562 leukemia; test: as above; details: 10 µM unless noted

Compound	growth
C=CCn1c(SCC(=O)Nc2ccc(C(=O)/C=C/c3ccc(OC)cc3)cc2)nnc1-c1ccccc1	91.5% (inactive)
COc1cc2ncnc(Nc3ccc(F)c(Cl)c3)c2cc1OCC(=O)N1CCN(c2ccc(F)cc2)CC1	83.6% (inactive)
Cc1ccc2nc(Cl)c(Cn3nnnc3SCc3ccccc3)cc2c1	87.9% (inactive)
CN1CCN(CCOc2ccc(-c3cnc4c(-c5ccc(C(F)(F)F)cc5)cnn4c3)cc2)CC1	-36% (active)
C/C(C=O)=C\c1ccc2c(c1)OCO2	113% (inactive)
Cc1ccc(O)c(NC(=O)c2ccc(CNc3ccnc(C(F)(F)F)c3)cc2)c1	24.2% (inactive)
O=C1/C(=C/c2ccc(C(F)(F)F)cc2)COc2ccc(O)c(O)c21	3.76% (active)
O=C(N/N=C/c1ccc(O)cc1O)c1ccc(Nc2ccnc(C(F)(F)F)c2)cc1	74.9% (inactive)
O=c1[nH]c(-c2ccc(Cl)cc2)cn1-c1ccc(-n2cc(-c3ccc(Cl)cc3)[nH]c2=O)cc1	113% (inactive)
CC1O[C@@H]2C[C@@](O)([C@H]1O)n1c3ccccc3c3c4c(c5c6ccccc6n2c5c31)C(=O)NC4=O (stereo not given in full)	30% (inactive)
COC1=CC(c2ccc[nH]2)=N/C1=C\c1[nH]c(C)c(CC(=O)OCc2ccccc2)c1C	2.58% (active)
NC(=O)c1ccc(NC(=O)c2oc3ccccc3c2-c2cnn(-c3ccccc3)c2)cc1	46% [50 µM] (inactive)
CCOC(=O)N1CCN(S(=O)(=O)c2oc(-c3ccc(Cl)cc3)nc2C#N)CC1	9.23% (active)
Cc1nn(-c2ccccc2)c(N2CCCCC2)c1/C=N/NC(=O)Cn1c(=O)sc2ccccc21	43.4% (inactive)
CN(C)c1ccc(C(=NO)c2ccc(N(C)C)cc2)cc1	17% (inactive)
Clc1ccc(-c2nc(-c3c[nH]c4ncccc34)cs2)cc1	100% [100 µM] (inactive)
COc1ccc(C(c2cc(OC)c(OC)c(OC)c2)N2CCCC2)cc1 (stereo not given)	25.3% (inactive)
COc1cccc(C(=O)OCC(O)C(=O)NC23CC4CC(CC(C4)C2)C3)c1 (stereo not given)	99.1% (inactive)
C=CC(=O)N1CCN(c2ccc3cccc(NC(=O)c4cnc(C)cn4)c3n2)CC1	36.5% (inactive)
CCOC(=O)c1c(C)c2c(n1C)CSc1cc(S(=O)(=O)c3ccccc3)c(=O)[nH]c1-2	31% [100 µM] (inactive)

Compound	growth
CCCCCCCCNc1cc2c3c(c1)CCCN3CCC2	18.8% (inactive)
COc1ccc(OC)c(-c2cn3nc(-c4c[nH]c5ccc(Br)cc45)sc3n2)c1	5.98% (active)
CS(=O)(=O)Nc1cc(-c2ccc3ncnc(Nc4ccc5c(cnn5Cc5cccnc5)c4)c3c2)cnc1Cl	57.7% (inactive)
C=CCN=C(N)SCCCCCCSC(N)=NCC=C	79.2% (inactive)
COc1cc(C2C3=C(COC3=O)N(CCO)c3cc4c(cc32)OCCO4)cc(OC)c1OC (stereo not given)	5.23% (active)
COc1ccc2[nH]cc(-c3nc(-c4cn(C)c5ccncc45)cs3)c2c1	-26.3% (active)
COc1cccc(NC(=O)c2cccc(C3CCc4c(cc(OC)c(OC)c4OC)O3)c2)c1 (stereo not given)	35.6% (inactive)
Cn1c(O)c(C(/C=C/c2ccccc2)=Nc2ccccc2N)c(=O)n(C)c1=O	55.9% (inactive)
CC1=C(C(=O)n2c3ccccc3c3ccccc32)C(c2cccc([N+](=O)[O-])c2)C(C(=O)n2c3ccccc3c3ccccc32)=C(C)N1	95.8% (inactive)
O=C(O)c1cn(C2CC2)c2cc(N3CCN(C(=O)N/N=C/c4ccccc4)CC3)c(F)cc2c1=O	89.1% (inactive)
CC1(C)CCC(S(=O)(=O)c2ccc3c(c2)/C(=N\O)c2cc(S(=O)(=O)N4CCN(c5ccc(F)cc5O)CC4)ccc2-3)CC1	-78.4% (active)
Cc1ccc(C)n1/C=C/n1c(C)ccc1C	117% (inactive)
CCOC(=O)C(=Cc1cccc(C#N)c1)C(=O)OCC	22.7% (inactive)
COc1cc(-c2nc(NC(C)=O)sc2-c2ccnc(NCCNS(=O)(=O)c3ccccc3)n2)ccc1Cl	13.8% (inactive)
CCN1CCN(CC(=O)Nc2nc3ccc(NCc4ccc(Br)cc4)cc3s2)CC1	-49.7% (active)
C/C(=N\Nc1nc(C)cs1)c1cc2ccccc2o1	78.4% (inactive)
COc1ccccc1-n1c(-c2cc(O)ccc2C)cn2c3c(=O)[nH]c(=O)n(C)c3nc12	25.3% (inactive)
N#C/C(=C\c1ccc(Br)cc1)c1cc2ccccc2[nH]1	86.4% (inactive)
COc1ccc(C2=C/C(=C\c3ccc(Cl)cc3)C(=O)N2/N=C/c2ccc(Cl)cc2)cc1	89.2% (inactive)
CC(O)c1ncc(/C=C2\SC(=S)N(Cc3ccccc3)C2=O)s1 (stereo not given)	87.9% (inactive)
